Drawing on the supplement of paper PMC8699584, this text covers cell viability for 14 molecules.

± gives the standard deviation of the averaged measurements.

In this test the test system is Mv4-11. The test is described as follows: cell viability relative to DMSO control (bortezomib = 0%); higher = less growth inhibition. Particulars: 10 nM; 72 h. In a few lines:
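Acute myeloid leukemia cells were plated at 1000 cells per well in 50 µL onto a 679-compound library of approved and investigational agents in 384-well plates and exposed to a single 10 nM dose for 72 h, in duplicate. Cell viability was measured by CellTiter-Glo luminescence on an EnVision reader. Readings were scaled to percentages by per-plate linear regression, with DMSO-treated cells set at 100% and positive-control-treated cells at 0%.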
As usually defined, the cell viability is a read-out of living cells in per cent, often relative to untreated cells. As for `NS(=O)(=O)c1ccc(Nc2nc(OCC3CCCCC3)c3[nH]cnc3n2)cc1`, the cell viability worked out at 109 ± 13%.
In the case of `Cn1cnc2c(F)c(Nc3ccc(Br)cc3Cl)c(C(=O)NOCCO)cc21` [Selumetinib (AZD6244)], the cell viability was 106 ± 3.2%.
Turning to `CN1CCN(c2ccc(C(=O)Nc3cc(-c4cccc(NS(=O)(=O)c5ccccc5)c4)[nH]n3)cc2)CC1`, the cell viability worked out at 85.5 ± 9.9%.
With `FC(F)(F)c1ccc(/C=C/c2nc(COc3ccc(CCCCn4ccnn4)cc3)co2)cc1` [Mubritinib (TAK 165)], the cell viability is 104 ± 7.6%.
As to `COc1ccc(-c2cc(=O)c3c(O)cc(O)cc3o2)cc1O` [Diosmetin], the cell viability came out at 96.8 ± 6.3%.
To `O=C(O)c1ccc(Nc2ncc3c(n2)-c2ccc(Cl)cc2C(c2c(F)cccc2F)=NC3)cc1` belongs 107 ± 3.6%; to `CCOC(=O)c1c2c3c(cccc3[nH]c1=O)C(=O)c1ccccc1-2`, 103 ± 19%.
In the case of `O=c1cc(-c2ccc(O)cc2)oc2cc(O)cc(O)c12` [Apigenin], the cell viability was found to be 95.3 ± 2.3%.
With `N#CC(=C(/N)Sc1ccccc1N)/C(C#N)=C(/N)Sc1ccccc1N`, the cell viability was 129 ± 2.2%.
With `O=C(Nc1cc(Cl)cc2c1[nH]c1cnccc12)c1cccnc1`, the cell viability was determined as 110.7 ± 0.66%.
As for `CN1C(=O)C(c2c[nH]c3ccccc23)=C(c2c[nH]c3ccccc23)C1=O` [Bisindolylmaleimide V], the cell viability came to 113 ± 9.1%.
`CCn1c(N)c(C(=O)NC)c(=O)c2ccc(C#CC(C)(O)COC)nc21` (centres undefined): the cell viability was 115 ± 8.3%.
As for `CCOC(=O)c1cnc2ccc(-c3cncc(NS(=O)(=O)c4ccccc4)c3)cn12`, the cell viability came to 103 ± 14%.
Turning to `CN(C)CCCn1cc(C2=C(c3c[nH]c4ccccc34)C(=O)NC2=O)c2ccccc21` [Bisindolylmaleimide I], the cell viability worked out at 67.1 ± 44%.
